Among the data in the supplement of paper PMC9477273 are maximum fold change values, retold here.

The test system of the assay is DRIVER-selected RNA biosensor (aptazyme) pool. Description: maximum fold change of ribozyme cleavage across biosensor pool versus no-compound control; higher = stronger biosensor response (ligand inhibits cleavage). Conditions: 10 µM. Put shortly:
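Values are the maximum fold change of cleavage over all biosensors in a CleaveSeq assay, defined as the cleaved:uncleaved read-fraction ratio against a no-compound condition after correction with reference sequences. The 1,730 array-resynthesized ribozyme biosensors were T7-transcribed for 15–30 min at 37°C with 9 mM rNTPs and a single compound at 10 µM final, then reverse-transcribed at 50°C. Read counts came from Illumina sequencing of PCR-barcoded cleaved and uncleaved products.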
`CCOC(=O)/C(=CC=CN1CCOCC1)/C(=O)C` had a maximum fold change of 1.94.
Then `COc1ccc(OC)c(/C=C2/N=C(c3cccc(Cl)c3Cl)OC2=O)c1`, with 4.84.
Then `CCOC(=O)c1cc(-c2ccc(C)cc2)n(CC(=O)NC(C)CC)c1C` (stereo not drawn), with 2.38.
Then `COc1ccccc1OCCCn1cccc1/C=C1\C(=N)N2N=C(N3CCOCC3)SC2=NC1=O`, with 2.03.
The compound `CCOC(=O)c1ccc(S(=O)(=O)N2CCOCC2)cc1` returned a maximum fold change of 1.53.
Then `Cc1ccc(C)c(Cn2c(C)c(CNCCCN3CCCC3=O)c(C(=O)O)c2C)c1`, with 2.12; and `C=Cc1ccc(Cn2c(C(=O)O)c(CNCc3ccco3)c3ccc(C)cc32)cc1`, with 2.45.
For `Cc1ccc(CNCc2c(C(=O)O)c(C)n(Cc3ccccc3C)c2C)o1`, the maximum fold change turned out to be 3.25.
For `COc1cc(-c2nc3n(n2)C(c2ccncc2)C(C(N)=O)=C(C)N3)cc(OC)c1OC` (stereo not drawn), the maximum fold change is 2.35.
Then `COc1ccc2c(c1)c(C(=O)O)c(C)n2CCc1ccc(OC)c(OC)c1`, with 2.38.
Then `COCCN1C(=O)c2[nH]nc(-c3ccccc3O)c2C1c1ccccc1` (stereo not drawn), with 3.01; and `COc1ccc(CCn2c(SCC(=O)Nc3cc(C)n[nH]3)nc3ncccc3c2=O)cc1OC`, with 11.2.
`CCOc1ccc(/C=C2\SC(N3CC(C)OC(C)C3)=NC2=O)cc1` (stereo not drawn) came in with a maximum fold change of 2.08.
Then `N/C(=N\OC(=O)N1CCOCC1)c1cccnc1`, with 3.37.
Then `CCOC(=O)C1=C(C)Nc2nc(-c3cccs3)nn2C1c1ccc(C#N)cc1` (stereo not drawn), with 1.85; and `CC1CCC(NC(=O)c2cc(C3CC3)n[nH]2)CC1` (stereo not drawn), with 1.87; and `COCCNCc1c(C(=O)O)c(C)n(Cc2ccccc2F)c1C`, with 2.4.
Then `Cc1cc(C)c(Cn2c(C)c(CNCc3cccc(Cl)c3)c(C(=O)O)c2C)c(C)c1`, with 1.74.
